Assay results taken from PubChem BioAssay (NCATS).
Inconclusive results are not listed. The source made the active and inactive calls. Unless noted, the call rests on the fitted dose curve; in most records, active means well fitted curve in the direction sought with a large enough effect; inconclusive means small, poorly fitted or top-dose-only effect, or another doubt; inactive means no such curve, though single readings can be large; an effect the other way counts as inactive or inconclusive.

Tests used:
[1] = target: T1, Hexokinase-4 (Homo sapiens) + Glucokinase regulatory protein (Homo sapiens) (UniProt P35557+Q14397); assay: qHTS assay for inhibitors of recombinant human GCK-GKRP interaction: Diaphorase-coupled assay (AID 743205)
T1 sequence (P35557 whole entry, looked up): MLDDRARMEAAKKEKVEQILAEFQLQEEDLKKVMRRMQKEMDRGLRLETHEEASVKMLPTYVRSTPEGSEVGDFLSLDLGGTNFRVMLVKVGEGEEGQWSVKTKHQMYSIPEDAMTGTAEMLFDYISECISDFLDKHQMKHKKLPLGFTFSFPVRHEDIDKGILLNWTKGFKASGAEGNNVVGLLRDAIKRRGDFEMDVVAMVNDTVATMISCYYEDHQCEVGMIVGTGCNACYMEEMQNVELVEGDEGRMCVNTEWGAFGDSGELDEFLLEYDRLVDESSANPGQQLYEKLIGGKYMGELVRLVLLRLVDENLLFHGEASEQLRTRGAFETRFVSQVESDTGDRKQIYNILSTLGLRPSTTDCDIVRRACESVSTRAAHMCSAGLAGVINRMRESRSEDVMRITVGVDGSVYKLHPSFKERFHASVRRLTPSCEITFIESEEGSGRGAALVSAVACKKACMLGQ
T1 sequence (Q14397 whole entry, looked up): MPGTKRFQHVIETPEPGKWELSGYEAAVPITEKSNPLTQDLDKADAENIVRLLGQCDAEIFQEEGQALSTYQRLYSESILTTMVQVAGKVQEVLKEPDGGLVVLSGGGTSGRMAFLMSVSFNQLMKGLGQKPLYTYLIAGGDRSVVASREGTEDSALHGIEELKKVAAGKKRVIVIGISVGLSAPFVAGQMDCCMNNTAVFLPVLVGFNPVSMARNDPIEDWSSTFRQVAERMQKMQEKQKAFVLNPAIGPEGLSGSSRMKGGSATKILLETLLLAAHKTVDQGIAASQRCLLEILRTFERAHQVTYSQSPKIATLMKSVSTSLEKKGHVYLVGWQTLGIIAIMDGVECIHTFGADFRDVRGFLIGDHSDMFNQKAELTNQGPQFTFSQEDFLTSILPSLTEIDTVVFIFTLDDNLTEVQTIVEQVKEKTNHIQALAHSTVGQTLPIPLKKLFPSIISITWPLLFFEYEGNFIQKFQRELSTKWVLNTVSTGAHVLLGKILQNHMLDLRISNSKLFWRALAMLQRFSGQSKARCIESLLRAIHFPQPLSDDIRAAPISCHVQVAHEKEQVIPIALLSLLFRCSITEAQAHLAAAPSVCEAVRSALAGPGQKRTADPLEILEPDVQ
Method in brief: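 A kinetic fluorescence read (Ex 525/Em 590 nm, every minute for 30 minutes) tracked resorufin from a G6PDH-diaphorase coupled GCK reaction. It contained 10 nM GST-GCK, 10 nM FLAG-GKRP, 5 mM glucose, 0.4 mM ATP in Hepes pH 7.6. Normalized to with/without-enzyme DMSO controls.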

[2] = target: T1, Hexokinase-4 (Homo sapiens) + Glucokinase regulatory protein (Homo sapiens); assay: qHTS assay for inhibitors of recombinant human GCK-GKRP interaction: ADP-Glo assay (AID 743206);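 further: plate controls were DMSO plus enzyme for no effect and no enzyme for full effect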
Method in brief: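 Pin-transferred compounds meet a 15 nM GST-GCK/15 nM FLAG-GKRP/2 uM S6P mix (dispense concentrations). ATP is then added to 0.4 mM final with 5 mM glucose, and the reaction runs 60 min at room temperature. ADP is quantified luminescently.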

[3] = target: T1, Hexokinase-4 (Homo sapiens) + Glucokinase regulatory protein (Homo sapiens); assay: qHTS assay for inhibitors of recombinant human GCK-GKRP interaction: HTRF assay (AID 743207);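 further: 0% = DMSO with GCK present and -100% = DMSO wells lacking GCK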
Method in brief: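 After 60 min equilibration at room temperature with anti-FLAG XL665 and anti-GST antibodies, FRET ratio (665/615 nm, excitation 320 nm) was read. Proteins: GST-GCK and FLAG-GKRP, each 5 nM, plus 2 uM S6P, pH 7.1 buffer; GCK-free wells define minimum signal.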

[4] = qHTS Assay for Identifying Gametocytocidal Compounds (AID 743244); further: potency means the concentration at half of the fitted maximal effect;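 on max response: on the % scale 0 is the no-effect control and ±100 the full control effect; actives lower the fluorescent signal which means gametocytes are killed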; conditions: P. falciparum 3D7 stage III-V gametocytes, alamarBlue, 72 h; max response: active compounds read low
Method in brief: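 Late gametocytes (III–V), P. falciparum 3D7; 72 h drug, then 24 h alamarBlue; resazurin reduction read by fluorescence.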

[5] = qHTS assay for measurement of the activity of small molecule inhibitors on Zika virus induced Caspase-3 activity in human iPSC derived neural progenitor cells (hNPCs) (AID 1224857); further: nearly all actives have a fitted effect of over 65% in size; further: potency means the concentration at half of the fitted maximal effect
Method in brief: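 Caspase-3/7 induction by a 6-hour ZIKV infection was quantified with a luminescent Caspase-Glo 3/7 reagent incubated 30 minutes at room temperature. Compounds were preincubated with hNPCs for 1 hour; inhibition was calculated against uninfected and infected control wells.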

[6] = qHTS assay for measurement of the activity of small molecule inhibitors on Zika virus induced Caspase-3 activity in human astrocytoma cells (AID 1224859); further: potency means the concentration at half of the fitted maximal effect
Method in brief: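 In SNB-19 cells plated at 250 cells/well and grown 16-20 h, compounds were applied 1 h before ZIKV (2 FFU/cell). Six hours later caspase-3/7 luminescence was recorded.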

[7] = Natriuretic polypeptide receptor (hNpr1) antagonism - Pilot counterscreen GloSensor control cell line (AID 1347045; calls by dose curve; further: potency means the concentration at half of the fitted maximal effect)
Method in brief: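 Control counterscreen: luciferase cGMP-biosensor HEK293 cells (no Npr1) received compound for 30 min at room temperature after GloSensor substrate loading. Luminescence was measured before and 20 min after soluble guanylyl cyclase activation by 50 uM nitroprusside.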

[8] = target: Atrial natriuretic peptide receptor 1 (Homo sapiens) (UniProt P16066); assay: Natriuretic polypeptide receptor (hNpr1) antagonism - Pilot screen (AID 1347049; calls by dose curve;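 further: agonist-evoked cGMP luminescence read 20 min after hNppA addition; series mostly up to about 58 µM; on the % scale 0 is the no-effect control and ±100 the full control effect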)
Sequence of Atrial natriuretic peptide receptor 1 (Homo sapiens) (P16066 whole entry, looked up): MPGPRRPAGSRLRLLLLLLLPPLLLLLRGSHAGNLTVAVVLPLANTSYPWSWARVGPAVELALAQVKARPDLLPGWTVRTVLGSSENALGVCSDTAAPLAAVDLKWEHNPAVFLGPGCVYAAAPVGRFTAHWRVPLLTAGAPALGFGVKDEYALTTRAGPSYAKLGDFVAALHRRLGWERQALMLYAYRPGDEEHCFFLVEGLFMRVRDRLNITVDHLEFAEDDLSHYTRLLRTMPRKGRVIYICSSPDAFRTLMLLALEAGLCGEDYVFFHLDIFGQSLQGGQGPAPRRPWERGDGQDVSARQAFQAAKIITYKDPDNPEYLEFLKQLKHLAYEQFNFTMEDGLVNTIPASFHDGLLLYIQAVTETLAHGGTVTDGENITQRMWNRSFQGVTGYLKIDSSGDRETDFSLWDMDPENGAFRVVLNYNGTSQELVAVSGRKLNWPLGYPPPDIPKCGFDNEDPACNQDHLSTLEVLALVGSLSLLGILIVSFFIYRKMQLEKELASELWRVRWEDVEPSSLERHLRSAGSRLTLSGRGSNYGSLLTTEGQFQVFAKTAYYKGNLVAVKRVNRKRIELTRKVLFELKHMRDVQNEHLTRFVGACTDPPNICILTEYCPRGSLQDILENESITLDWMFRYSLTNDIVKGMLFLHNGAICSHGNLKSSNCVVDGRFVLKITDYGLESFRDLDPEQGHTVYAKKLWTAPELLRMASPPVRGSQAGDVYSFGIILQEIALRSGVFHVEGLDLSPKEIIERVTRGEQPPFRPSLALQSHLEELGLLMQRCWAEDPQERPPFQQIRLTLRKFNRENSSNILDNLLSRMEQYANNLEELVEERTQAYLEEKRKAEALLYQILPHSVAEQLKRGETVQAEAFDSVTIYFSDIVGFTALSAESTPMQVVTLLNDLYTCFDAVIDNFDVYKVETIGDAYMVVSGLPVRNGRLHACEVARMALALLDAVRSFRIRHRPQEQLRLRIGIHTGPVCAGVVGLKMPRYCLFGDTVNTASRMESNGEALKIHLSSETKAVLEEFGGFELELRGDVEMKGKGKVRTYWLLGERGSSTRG
Method in brief: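 cGMP-sensor HEK293/hNpr1 cells, 1500/well, plated overnight at 37C. 2% GloSensor reagent, 2 h RT. Compound (23 nL pin transfer) 30 min RT, baseline luminescence pre-read. 0.1 nM hNppA, 20 min RT, post-read.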

[9] = target: Atrial natriuretic peptide receptor 2 (Homo sapiens) (UniProt P20594); assay: Natriuretic polypeptide receptor (hNpr2) antagonism - Pilot subtype selectivity assay (AID 1347050; calls by dose curve; further: potency means the concentration at half of the fitted maximal effect)
Sequence of Atrial natriuretic peptide receptor 2 (Homo sapiens) (P20594 whole entry, looked up): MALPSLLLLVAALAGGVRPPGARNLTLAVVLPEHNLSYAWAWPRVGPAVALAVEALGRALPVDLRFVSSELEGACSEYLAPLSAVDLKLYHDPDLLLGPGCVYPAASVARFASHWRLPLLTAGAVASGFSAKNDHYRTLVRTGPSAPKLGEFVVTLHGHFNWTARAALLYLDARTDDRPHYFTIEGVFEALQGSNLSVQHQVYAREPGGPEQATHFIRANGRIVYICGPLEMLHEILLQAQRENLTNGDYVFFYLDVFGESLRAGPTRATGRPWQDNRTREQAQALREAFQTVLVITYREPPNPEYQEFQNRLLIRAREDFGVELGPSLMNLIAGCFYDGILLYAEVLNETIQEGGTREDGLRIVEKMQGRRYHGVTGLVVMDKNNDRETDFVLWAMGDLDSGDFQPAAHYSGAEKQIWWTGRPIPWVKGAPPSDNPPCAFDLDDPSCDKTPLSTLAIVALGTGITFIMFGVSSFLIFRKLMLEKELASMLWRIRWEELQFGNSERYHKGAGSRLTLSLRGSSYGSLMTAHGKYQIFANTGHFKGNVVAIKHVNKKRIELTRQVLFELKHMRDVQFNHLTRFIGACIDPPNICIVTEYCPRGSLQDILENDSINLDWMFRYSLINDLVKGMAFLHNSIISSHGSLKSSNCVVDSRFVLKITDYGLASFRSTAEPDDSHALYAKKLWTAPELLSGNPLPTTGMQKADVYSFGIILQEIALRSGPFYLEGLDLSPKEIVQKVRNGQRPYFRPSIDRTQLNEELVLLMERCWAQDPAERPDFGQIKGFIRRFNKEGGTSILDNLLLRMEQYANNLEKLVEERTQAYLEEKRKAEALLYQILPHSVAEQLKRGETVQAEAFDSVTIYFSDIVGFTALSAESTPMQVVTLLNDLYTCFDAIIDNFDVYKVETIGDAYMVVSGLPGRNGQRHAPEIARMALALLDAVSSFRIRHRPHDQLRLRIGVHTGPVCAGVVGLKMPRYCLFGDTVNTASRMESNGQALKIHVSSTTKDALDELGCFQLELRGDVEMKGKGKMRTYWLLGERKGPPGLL
Method in brief: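 Luminescence from a genetically encoded cGMP luciferase biosensor in hNpr2-expressing HEK293 cells is read before and 20 min after adding 1 nM hNppC. Test compounds, in interplate 1:5 titrations, are added 30-50 min ahead of the agonist.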

NCCNS(=O)(=O)c1cccc2c(Cl)cccc12
inactive: Potency [1] | Potency [2] | Potency [3] | Potency [5] | Potency [6] | Potency [7] | Potency [8]
active: Potency [4] 3.16 µM

CCN1C(=O)C=CC1=O
inactive: Potency [2] | Potency [3] | max response [4] 14.2% | Potency [5] | Potency [6] | Potency [7] | Potency [8] | Potency [9]

Nc1nc2c(nc(Br)n2C2OC3COP(=O)(O)O[C@@H]3C2O)c(=O)[nH]1 (some centres not stated)
inactive: Potency [2] | Potency [3] | max response [4] 9.58% | Potency [5] | Potency [6] | Potency [7] | Potency [8] | Potency [9]

O=C1OC(=O)C2C3CCC(O3)C12 (configuration not stated)
inactive: Potency [2] | Potency [3] | max response [4] 26.3% | Potency [5] | Potency [6] | Potency [7] | Potency [8] | Potency [9]

NC1CCN(O)C1=O (configuration not stated)
inactive: Potency [1] | Potency [2] | Potency [3] | Potency [5] | Potency [6] | Potency [7] | Potency [8]

NCCCCN=C(N)N
inactive: Potency [1] | Potency [2] | Potency [3] | Potency [5] | Potency [6] | Potency [7] | Potency [8]

O=c1onc2n1-c1cc(Br)ccc1OC2
active: Potency [7] 0.131 µM
inactive: Potency [2] | Potency [3] | max response [4] 20.4% | Potency [5] | Potency [6] | Potency [8] | Potency [9]

CN1C2CCC1CC(OC(c1ccccc1)c1ccccc1)C2 (configuration not stated)
inactive: Potency [1] | Potency [2] | Potency [3] | max response [4] 31% | Potency [5] | Potency [6] | Potency [7] | Potency [8]

CCOC(=O)C12CC1/C(=N/O)c1ccccc1O2 (configuration not stated)
inactive: Potency [2] | Potency [3] | max response [4] 0.715% | Potency [5] | Potency [6] | Potency [7] | Potency [8] | Potency [9]

CC(N)(Cc1ccc(O)c(O)c1)C(=O)O (configuration not stated)
inactive: Potency [1] | Potency [2] | Potency [3] | Potency [5] | Potency [6] | Potency [8] | Potency [9]

Nc1ccc(-c2ccc3ccccc3n2)cc1
inactive: Potency [1] | Potency [2] | Potency [3] | max response [4] 11.1%
active: Potency [5] 7.08 µM | Potency [6] 7.08 µM | Potency [7] 14.7 µM | Potency [9] 16.5 µM

Cc1nc2c(OCc3ccccc3)cccn2c1CC#N
inactive: Potency [1] | Potency [2] | Potency [3] | max response [4] 18.4% | Potency [5] | Potency [6] | Potency [7] | Potency [9]

N=C(N)c1ccccc1
inactive: Potency [1] | Potency [2] | Potency [3] | max response [4] 17.2% | Potency [5] | Potency [6] | Potency [7] | Potency [8]

CC[C@H](NC(=O)c1c(C)c(-c2ccccc2)nc2ccccc12)c1ccccc1
inactive: Potency [1] | Potency [2] | Potency [3] | max response [4] 5.87% | Potency [5] | Potency [6] | Potency [7] | Potency [9]

C[C@@]1(C2CCCC2)Cc2cc(OCC(=O)O)c(Cl)c(Cl)c2C1=O
inactive: Potency [1] | Potency [2] | Potency [3] | max response [4] 33.9% | Potency [5] | Potency [6] | Potency [7] | Potency [8]

N#CC(=C(\N)Sc1ccccc1N)/C(C#N)=C(/N)Sc1ccccc1N
inactive: Potency [1] | Potency [2] | Potency [3] | max response [4] 14.1% | Potency [5] | Potency [6] | Potency [9]
active: Potency [7] 18.5 µM

CCCCCCCCCCCCCCCCCCOC[C@H](COP(=O)([O-])OCC[N+](C)(C)C)OC
inactive: Potency [1] | Potency [2] | Potency [3] | max response [4] 10.4% | Potency [5] | Potency [6]
active: Potency [7] 14.7 µM

O=c1oc(Cl)c(Cl)c2ccccc12
active: Potency [7] 13.1 µM | Potency [9] 13.1 µM
inactive: Potency [1] | Potency [2] | Potency [3] | max response [4] 31% | Potency [5] | Potency [6]

COc1cccc(OC)c1OCCNCC1CSc2ccccc2O1 (configuration not stated)
inactive: Potency [1] | Potency [2] | Potency [3] | Potency [5] | Potency [6] | Potency [7] | Potency [9]

CCCCCCCC/C=C\CCCCCCCC(=O)NCCc1ccc(O)c(O)c1
inactive: Potency [1] | Potency [2] | Potency [3] | max response [4] 7.46% | Potency [5] | Potency [6] | Potency [7] | Potency [8]

C=C1C(=O)O[C@@H]2[C@H]3O[C@]3(C)CCC=C(C)CC[C@@H]12
active: Potency [7] 18.5 µM | Potency [9] 11.7 µM
inactive: Potency [1] | Potency [2] | Potency [3] | Potency [5] | Potency [6]
